Data on 34 molecules can be found in ChEMBL document CHEMBL3433997, “St. Jude Leishmania screening dataset” (2016).

Common to all, as to type: functional
For test [1], the target named is Solute carrier family 2, facilitated glucose transporter member 1 (Homo sapiens) (UniProt P11166). In words: ST_JUDE_LEISH: Cytotoxicity at 2uM final concentration against transgenic Leishmania Mexicana promastigotes LmGLUT1 that are glucose transport deficient and complemented with the human glucose transporter GLUT1. Activity is measured by DNA content using SYBR green in vitro.
Solute carrier family 2, facilitated glucose transporter member 1 (Homo sapiens), sequence (P11166 whole entry): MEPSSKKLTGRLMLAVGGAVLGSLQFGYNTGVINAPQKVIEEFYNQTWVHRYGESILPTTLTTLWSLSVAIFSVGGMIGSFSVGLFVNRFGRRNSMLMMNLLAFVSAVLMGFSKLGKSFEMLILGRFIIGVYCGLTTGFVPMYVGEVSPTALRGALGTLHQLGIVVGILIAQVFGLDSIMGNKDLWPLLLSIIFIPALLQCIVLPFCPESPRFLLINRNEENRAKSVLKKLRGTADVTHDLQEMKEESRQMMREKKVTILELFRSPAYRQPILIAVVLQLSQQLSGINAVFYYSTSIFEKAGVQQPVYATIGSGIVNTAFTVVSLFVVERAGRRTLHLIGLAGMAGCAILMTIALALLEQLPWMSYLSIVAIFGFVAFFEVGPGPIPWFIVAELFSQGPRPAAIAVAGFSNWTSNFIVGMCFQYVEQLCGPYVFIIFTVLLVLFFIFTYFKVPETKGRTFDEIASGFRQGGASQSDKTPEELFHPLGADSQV

Test [2] has as its target Hexose transporter 1 (Plasmodium falciparum) (UniProt O97467). In words: ST_JUDE_LEISH: Cytotoxicity at 2uM final concentration against transgenic Leishmania Mexicana promastigotes LmPfHT that are glucose transport deficient and complemented with the Plasmodium falciparum hexose transporter. Activity is measured by DNA content using SYBR green in vitro.
The target in test [3] is Glucose transporter (Leishmania mexicana) (UniProt O61059). In words: ST_JUDE_LEISH: Cytotoxicity at 2uM final concentration against transgenic Leishmania Mexicana promastigotes LmGT2 that are glucose transport deficient and complemented with the L. Mexicana glucose transporter 2. Activity is measured by DNA content using SYBR green in vitro.

Regarding `CCCCCCCCc1c(C)nc(C)c(Br)c1O`, the inhibition in test [1] is 0.75%; in test [2] it was -0.72%; in test [3], -0.12%.

Turning to `Oc1ccccc1CNCc1ccc(-c2cnc(N3CCCC(c4ccccc4)C3)nc2)cc1` (configuration not stated), the inhibition in test [1] came out at 3.52%; in test [2], 2.64%; in test [3], 9.12%.

For `CCCC(C)Nc1nc(C)cc(N[C@@H](Cc2ccccc2)C(=O)Nc2ccccc2)n1` (some centres not stated), the inhibition in test [1] came out at 2.98%; in test [2], 3.18%; in test [3], 0.41%.

On to `Clc1ccc(-n2cnc3c(Nc4ccc(Oc5ccccc5)cc4)ncnc32)cc1Cl`, for which the figures for the inhibition in test [1], in test [2] and in test [3] were 1.38%, 1.39% and -1.22%, respectively.

Consider `COc1ccc(C(=O)C2CCN(CCCCNC(=O)c3ccc(NC(=O)c4ccc(Cl)cc4)cc3)CC2)c(OC)c1`, for which the inhibition is 2.37% in test [1], 2.82% in test [2] and 1.53% in test [3].

Consider `CC1CN(c2cnn(Cc3cccc(NC(=O)Nc4ccc(-c5ccccc5)cc4)c3)c(=O)c2Cl)CC(C)N1` (configuration not stated), for which the inhibition in test [1] turned out to be 8.54%; in test [2] it was 5.56%; in test [3], 7.15%.

As for `CC(C)n1ncc2c(C(=O)N3CCCC4CCCCC43)cc(C3CC3)nc21` (configuration not stated), the inhibition in test [1] amounted to 5.54%; in test [2], 6.45%; in test [3] it was 5.73%.

On to `CCCC(=O)Nc1ccc(OCCCN(Cc2ccccc2C(F)(F)F)c2ccc(C#N)c(C(F)(F)F)c2)cc1`, for which the inhibition was determined as 3.53% in test [1], 4.53% in test [2] and 4.55% in test [3].

On to `O=C(Nc1cc(C(F)(F)F)cc(C(F)(F)F)c1)Nc1ccc(Cl)c(Cl)c1`, for which the inhibition in test [1] was 0.47%; in test [2] it was 1.04%; in test [3] it was 1.22%.

With `CC(=O)Oc1cc(OCc2ccccc2)c(OC(C)=O)c(OCc2ccccc2)c1`, the values for the inhibition in test [1], in test [2] and in test [3] were 6.3%, 5.31% and -0.19%, respectively.

`CN1CCCN(c2ccnc3cc4c(cc23)N(C(=O)c2ccccc2Cl)CC4)CC1`: the inhibition in test [1] is -0.76%; in test [2] it was 0.96%; in test [3] it was -0.18%.

In the case of `COc1ccc(Nc2nccc(N3CCC(NC(=O)c4cccc(C#N)c4)C3)n2)cc1` (configuration not stated), the values for the inhibition in test [1], in test [2] and in test [3] were 2.52%, 4.34% and 3.91%, respectively.

Turning to `N=C(N)NCCCN(Cc1ccccc1)c1ccc(Cl)cc1`, the inhibition in test [1] came to 7.39%; in test [2] it was 4.12%; in test [3] it was 4.83%.

Take `CCOC(=O)NC1=NC(=N)N(OCCCOc2cc(Cl)c(Cl)cc2Cl)C(C)(C)N1`: the inhibition in test [1] is -0.21%; in test [2], -0.15%; in test [3], 1.91%.

On to `O=C(c1ccccc1)N1CCC(CN2CCOC(c3ccccc3)(c3ccccc3)C2)CC1`, for which the inhibition in test [1] worked out at 3.71%; in test [2], 3.92%; in test [3] it was 2.8%.

As to `N#Cc1cccc(NC(=O)Nc2cccc(OC3CCN(Cc4ccccc4)CC3)c2)c1`, the values for the inhibition in test [1], in test [2] and in test [3] were 0.82%, 0.59% and -0.29%, respectively.

Consider `O=C(NC(=O)c1ccccc1O)c1ccccc1O`, for which the inhibition was -0.08% in test [1], 0.7% in test [2] and 0.89% in test [3].

In the case of `CC1(C)NC(N)=NC(=N)N1OCCSCCON1C(=N)N=C(N)NC1(C)C`, the figures for the inhibition in test [1], in test [2] and in test [3] were -0.9%, 0.07% and -0.26%, respectively.

For the molecule `CC(=O)N1N=C(c2[nH]c3ccc(Br)cc3c2C)OC1c1ccccc1` (configuration not stated), the inhibition in test [1] is 4.69%; in test [2], 4.06%; in test [3] it was 3.6%.

On to `N#Cc1cccc(C(=O)Nc2ccc(-c3cccc(CN4CCC(O)CC4)c3)cc2)c1`, for which the figures for the inhibition in test [1], in test [2] and in test [3] were 0.21%, 0.35% and -0.04%, respectively.

Take `Nc1nc(Nc2ccc(Cl)cc2)nc2ccccc12`: the inhibition in test [1] stood at 14%; in test [2], 12.4%; in test [3], 6.83%.

For `COc1cc(Nc2nccc(N3CCC(NC(=O)Nc4ccc5c(c4)OCO5)C3)n2)cc(OC)c1OC` (configuration not stated), the figures for the inhibition in test [1], in test [2] and in test [3] were 11.1%, 6.84% and 8.87%, respectively.

Turning to `Fc1cccc(COc2ccc(Nc3ncnc4cc(/C=C/[C@@H]5CCCN5)sc34)cc2Cl)c1`, the inhibition was 5.81% in test [1], 0.95% in test [2] and 1.52% in test [3].

Take `CCNc1cc(C(=O)N[C@@H](Cc2ccccc2)[C@H](O)CNC(C)(C)Cc2cccc(OC)c2)cc(N2CCCC2=O)c1`: the figures for the inhibition in test [1], in test [2] and in test [3] were -2.08%, -1.02% and -0.38%, respectively.

With `O=C(NC1CCCCC1)N(Cc1cccc(-c2ccc(CNCCc3ccccc3)cc2)c1)C1CCN(Cc2ccccc2)CC1`, the inhibition in test [1] came out at 6.68%; in test [2], 6.86%; in test [3] it was 4.45%.

As to `CC(=O)Nc1cccc(-c2cn(-c3ccc(OCc4cccc(F)c4)c(Cl)c3)c3ncncc23)c1`, the inhibition was 2.04% in test [1], 0.08% in test [2] and -0.28% in test [3].

As to `Cc1noc(C)c1-c1cccc(CNCc2ccc(-c3ccc(-c4nc5cc(F)ccc5[nH]4)s3)cc2)c1`, the inhibition was found to be 11.2% in test [1], 10.3% in test [2] and 10.2% in test [3].

Take `N#Cc1ccc2c(c1)CCN(CCC1CCC(NC(=O)/C=C/c3cnc4ccccc4c3)CC1)CC2` (configuration not stated): the inhibition in test [1] is 8.52%; in test [2] it was 4.53%; in test [3] it was 3.67%.

With `c1ccc(N2CCN(c3cc(-c4cccnc4)nc(-c4ccncc4)n3)CC2)nc1`, the values for the inhibition in test [1], in test [2] and in test [3] were 2.7%, 1.5% and 0.92%, respectively.

As for `Cc1cnc(NCC2CCCCC2)nc1NCC(=O)Nc1ccccc1`, the inhibition in test [1] was 4.2%; in test [2] it was 4.34%; in test [3], 6.18%.

Consider `COc1cc(NC(=O)N2CCc3ccc(OCCN(C(C)C)C(C)C)cc32)cc(C(F)(F)F)c1`, for which the inhibition in test [1] was found to be 1.98%; in test [2], 1.73%; in test [3], 2.06%.

As to `Cc1cc(N(C)C)nc(Nc2ccc(NC(=O)c3ccccc3Cl)cc2)n1`, the inhibition in test [1] was -1.66%; in test [2] it was 5.72%; in test [3], -4.81%.

Turning to `CCOc1c(CNCCCNc2nc3ccccc3[nH]2)cc(Br)cc1OC`, the inhibition was 2.6% in test [1], -3.13% in test [2] and 4.2% in test [3].

As to `COc1ccc2nc(C)cc(Nc3ccc(N4CCN(C)CC4)cc3)c2c1`, the inhibition amounted to 0.93% in test [1], 2.03% in test [2] and 0.99% in test [3].
